Inconclusive results are not listed. Unmarked numbers belong to inactive results. Calls of active or inactive are those of the source. Calls come from the whole dose curve; as a rule, active = well fitted activation curve with a large enough effect; inconclusive = small, poorly fitted or top-dose-only effect, or another doubt; inactive = no such curve, though single readings can be large or run the other way.
Potency is the fitted concentration of half-maximal effect.

This assay concerns the target Rap guanine nucleotide exchange factor 3 (Homo sapiens) (UniProt O95398). Kind of assay: Counterscreen qHTS for agonist of cAMP-regulated guanine nucleotide exchange factor 3 (EPAC1) (AID 1645889). For activation: % of control where 0% means no effect. Note: nearly all actives have a fitted effect of over 40% in size. The following applies: EPAC1 Rap1B-BODIPY-GDP exchange, fluorescence; series mostly up to 154 µM; activation: at the top concentration. From the text: Assay Provider (PI): Xiaodong Cheng Ph.D. The University of Texas Medical Branch, […], TX MLPCN Grant: NS066510 In multi-cellular eukaryotic organisms, the effects of cAMP are transduced by two ubiquitously-expressed intracellular cAMP receptors, the classic protein kinase A/cAMP-dependent protein kinase (PKA/cAPK) and the more recently discovered exchange protein directly activated by cAMP/cAMP-regulated guanine nucleotide exchange factor (EPAC/cAMP-GEF). Both PKA and EPAC are ubiquitously expressed in all tissues, and an increase in intracellular cAMP levels will lead to the activation of both PKA and EPAC. Therefore, careful dissections of the individual role and relative contribution of EPAC and PKA within the overall cAMP signaling in various model systems are critical for further elucidating the mechanism of cAMP signaling. To date no EPAC-specific antagonists and agonist, as well as isoform-specific agonists have been reported, and developing EPAC-specific pharmacological probes to determine the physiological functions that EPAC play in the overall cAMP-mediated signaling remains a major challenge within the research field. Furthermore, identified regulators of EPAC may lead to new mechanism-based therapeutic strategies specifically targeting the EPAC / cAMP-signaling components as EPAC has been implicated to play important roles in major human pathological conditions such as diabetes, heart disease, and cancer. This qHTS will be used to screen the Molecular Libraries Small Molecule Repository (MLSMR) as a concentration-titration series using the NCGC unique quantitative screening (qHTS) platform to find activators for EPAC1. In addition, this assay will also be used as a counterscreen for the EPAC2 qHTS. This fluorescent based assay is developed and validated for EPAC1 that measures exchange using EPAC effector Rap1 complex with BODIPY-GDP, a GDP analog with a tethered fluorophores. Activators are identified by monitoring the change in fluorescence signal as the exchanged free BODIPY-GDP has a reduced fluorescence compared to Rap1-bound BODIPY-GDP. Increase in signal (activation) is the desired outcome for the EPAC1 agonist while no activity in this assay is desired for the EPAC2 agonist counterscreen. Reference: [1] de Rooij, J., Zwartkruis, F. J., Verheijen, M. H., Cool, R. H., Nijman, S. M., Wittinghofer, A., and Bos, J.L. (1998) Nature 396, 474-477. Kawasaki, H., Springett, G. M., Mochizuki, N., Toki, S., Nakaya, M., Matsuda, M., Housman, D. E., and Graybiel, A. M. (1998) Science 282, 2275-2279.
EPAC1 Counterscreen PROTOCOL TABLE SEQUENCE No. (e.g., 1, 2, 3, etc.); […] (e.g., Cells, Incubation, Reagent, etc.); VALUE and DESCRIPTION. 1. Reagent. 3 uL. [1x] 250 nM Rap1B-BODIPY-GDP, and 50 uM GDP. 2a. Compound. 23 nL. Control 6,572 uM cAMP (working concentration). 2b, 2c. Compound. 23 nL. Control activator and inhibitor; 234 - 30,000 uM cAMP and 16.4 - 10,000 uM. 2d. Compound. 46 nL. MLSMR follow-up library; 0.64 - 10,000 uM. 3. Time. 15 sec, 1000rpm. Centrifuge. 4. Time. 5 min. Incubation at room temperature. 5. Detector. Fluorescence. (Read 1), Ex/Em = 480 nm / 540 nm. 6. Time. 30 min. Incubation at room temperature. 7. Detector. Fluorescence. (Read 2), Ex/Em = 480 nm/ 540 nm. 8. Reagent. 1uL. Dispense either [4x] 10 uM cAMP or buffer. 9. Time. 15 sec, 1000 rpm. Centrifuge. 10. Time. 5 min. Incubation at room temperature. 11. Detector. Fluorescence. (Read 3), Ex/Em = 480 nm / 540 nm. 12. Time. 30 min. Incubation at room temperature. 13. Detector. Fluorescence. (Read 4), Ex/Em = 480 nm / 540 nm. NOTES (numbers refer to Sequence numbers above; values are from representative experiments) 1. Medium-binding black solid-bottom Greiner plates (789176-F). Dispense 3 uL of [1x] 250 nM Rap1B-BODIPY-GDP, and 50 uM GDP into columns 1 to 48. 2a. Control compound cAMP (6,572 uM, column 3, rows 1 to 32) single pin-transferred for a [final] of 50 uM. 2b. […]
`CC(C(=O)Nc1ccccc1-c1ccccc1)N1CCN(C(=O)c2ccccc2)CC1` (stereo not given): the activation is 29% [at 30.8 µM]. Same read-out and setting: the same measure for `Cc1nn(CCc2nn[nH]n2)c2nc(-c3ccc(C4CCCCC4)cc3)cc(C(F)(F)F)c12`: -11.7%; for `COc1cccc(/C(=N/O)C2CC2c2ccc(Cl)cc2)c1` (stereo not given): 9.41% [at 30.8 µM]. The same measure, in the same setting: the same measure for `COc1ccccc1C(=O)NC(CCSC)C(=O)NCc1ccccn1` (stereo not given): -9.2% [at 30.8 µM]; for `COc1cccc(OC)c1C(=O)Nc1ccccc1Sc1ccccc1`: 13.1%; for `c1ccc(-n2nnnc2-n2ccnc2)cc1`: -4.14%. On the same count and under the same terms, to `COC1=CC(=O)c2c(ccc3ncnc(N)c23)C1=O` belongs -8.31%; to `CC(=O)N1c2ccc(S(=O)(=O)NCCc3ccccc3)cc2CC1C` (stereo not given), 19.1%.

`CCC(C)Sc1c(C(C)C)cnc2c1c(=O)n(C)c(=O)n2C` (stereo not given): the “activation” value was 4.73%. On to `Cc1nc2cc(NC(=O)CCS(=O)(=O)c3ccccc3)ccc2s1`, for which the activation was 14.1% [at 30.8 µM]. On to `CCOc1ccc(NC(=O)CN(C)C(=O)c2ccccc2SCc2c(C)noc2C)cc1OCC`, for which the activation was 18% [at 30.8 µM]. `O=C(CNC(=O)c1sc2ccccc2c1Cl)Nc1ccccc1F`: the activation is 2.6% [at 30.8 µM]. In the case of `CCN1/C(=C/C(C)=C/c2sc3ccccc3[n+]2CC)Sc2ccccc21`, the activation is 12.5% [at 30.8 µM]. The same measure, in the same setting: the same measure for `CCCCCCNC(=O)c1cc(-c2ccco2)nc2ccccc12`: 27.4% [at 30.8 µM]; for `COc1ccc(N(C)S(=O)(=O)c2cccc3nsnc23)cc1`: 3.3%. As for `CC[C@@]1(c2ccccc2OC)ON(c2ccccc2C(F)(F)F)C1=O`, the “activation” value is 11.6%. Take `COc1ccc(N(C)C(=O)c2oc(=O)c3ccccc3c2-c2ccc(C)cc2)c(OC)c1`: the “activation” value was 12.7%. For the molecule `O=C(COC(=O)c1ccc2c(c1)OCO2)NC1CCS(=O)(=O)C1` (stereo not given), the “activation” value was 2.28%. Turning to `O=C(N/N=C/c1c(O)n(-c2ccccc2Cl)c(=O)c2ccccc12)c1cccnc1`, the “activation” value was 10.1%. `Cc1cccc(CN2[C@@H](CC(C)C)COCCS2(=O)=O)c1`: the “activation” value is 4.6%. With `c1ccc(-c2nnc3sc(CN4CCC5(CC4)OCCO5)cn23)cc1`, the “activation” value was 2.88%.

As to `CN(Cc1ccccc1F)c1nc(-c2cccs2)nc2ccccc12`, the activation is 4.35% [at 30.8 µM]. Consider `CCCOc1c(OC)cccc1C1CC(=O)Nc2cc(OC)c(OC)c(OC)c21` (stereo not given), for which the “activation” value was 11.4%. Same read-out and setting: to `COc1cccc(C(NC(C)=O)c2nc(-c3csc4ccccc34)cs2)c1` (stereo not given) belongs 29.4% [at 30.8 µM]. Regarding `Cc1cc2[nH]c(=O)c(=O)[nH]c2cc1S(=O)(=O)Nc1cccc(Cl)c1`, the “activation” value is -11.1%. Take `Cc1cnc(C(=O)N(c2ccc(N3CCOCC3)cc2)C2C(=O)Nc3ccccc3N=C2c2ccc(F)cc2)cn1` (stereo not given): the “activation” value is 7.61%. For the molecule `C=CCc1ccccc1Oc1cc(OC)nc(N)n1`, the activation is -1.76% [at 30.8 µM]. Still for that read-out and setting: to `O=C(OC1CCOC1=O)c1ccc(-c2nc3ccccc3s2)s1` (stereo not given) belongs 16.1%. Turning to `CN1CCS/C1=C/C=C1\SC(=S)N(CC(=O)O)C1=O`, the Potency is 14.1 µM (active). With `N#C/C(=C/c1ccc(N2CCOCC2)o1)c1nc2ccccc2[nH]1`, the Potency is 63.1 µM (active).

Consider `CC(=O)Nc1ccc(C=NNc2ccc(S(=O)(=O)Nc3ccccc3C(=O)O)cc2[N+](=O)[O-])cc1`, for which the activation was 13.4% [at 30.8 µM]. On to `CSc1ccccc1NC(=O)COc1ccccc1C`, for which the activation was 4.86% [at 30.8 µM]. With `COc1ccc(C(CC(=O)N2CCOCC2)c2c(OC)cc(OC)c3c(-c4ccccc4)cc(=O)oc23)cc1` (stereo not given), the “activation” value was 13.3%. As for `Cc1ccc(/C=C/C(=O)Nc2ccc(S(=O)(=O)Nc3cc(C)nc(C)n3)cc2)cc1`, the “activation” value is 4.24%.

With `CC[n+]1c(/C=C/C=C/N(C(C)=O)c2ccccc2)sc2cc(OC)ccc21`, the Potency is 50.1 µM (active). As to `CCOC(=O)c1sc2nc(-c3ccco3)c3c(c2c1N)CC(C)(C)OC3`, the activation is 25.5% [at 30.8 µM].

For the molecule `O=[N+]([O-])c1cc([N+](=O)[O-])c2nonc2c1Nc1ccc(O)cc1`, the “activation” value is 1.09%.

As for `COc1ccc(OC)c(/C=C2\SC(=S)N(NS(=O)(=O)c3ccccc3)C2=O)c1`, the “activation” value was 4.06%. Regarding `Clc1ccc(-c2cc3ccccc3nc2N2CCOCC2)cc1`, the “activation” value is 11.6%. For the molecule `Cc1ccc(C2=NOC(=O)/C2=C\c2ccc(C)o2)cc1`, the “activation” value was 4.09%.

These data come from PubChem BioAssay (NCATS).
